{"source": "PubChem BioAssay AID463173", "about": "(ICCB-Longwood Screening Facility, Harvard Medical School, 2010)", "note": "In all, about 52,000 compounds went through this assay and about 4,300 (8.3%) were called active. Rule as the data show it: active = survival mostly below about 52% (no sharp cut-off); inactive = mostly above about 56%. The sample as a whole holds a higher share of actives than the screen did.", "data": [{"system": "DeltatarO mutant", "assay": "growth inhibition of S. aureus wild type versus tarO mutant, primary screen, teichoic acid synthesis inhibitors, RN4220, OD600 (AID 463173)", "details": "OD600, 18 h, stronger effect = lower value, screened at 18.75 µg/mL (by protocol)", "values": [{"compound": "COc1ccc(CN2CCN(S(=O)(=O)c3ccc(NC(C)=O)cc3)CC2)c(OC)c1OC", "survival": "61% (inactive)"}, {"compound": "COc1ccc(-c2cc(C(F)(F)F)n3nc(C(=O)NCC45CC6CC(CC(C6)C4)C5)cc3n2)cc1", "survival": "29% (active)"}, {"compound": "O=C(NCc1ccccc1Cl)c1ccc2oc(=O)n(Cc3ccccc3)c2c1", "survival": "72% (inactive)"}, {"compound": "CCC(C(=O)NC1CCCC1)N(C(=O)Cn1nnc(-c2cccs2)n1)c1cnc2ccccc2c1", "note": "(stereo not drawn)", "survival": "92% (inactive)"}, {"compound": "Cc1ccc(NC(=O)C2CCN(c3nc4ccccc4nc3C(F)(F)F)CC2)cc1C", "survival": "91% (inactive)"}, {"compound": "Cc1ccc(-c2nnc(Nc3cccc(O)c3)c3ccccc23)cc1S(=O)(=O)N1CCCCC1", "survival": "60% (inactive)"}, {"compound": "Cc1ccccc1CSc1cn(CC(=O)N2CCCC2)c2ccccc12", "survival": "58% (inactive)"}, {"compound": "Cc1oc2ncn(CC(C)C)c(=O)c2c1C(=O)NCCCN(Cc1ccccc1)C(C)C", "survival": "117% (inactive)"}, {"compound": "COc1ccc(NC(=O)CCCc2nnc3n(C(C)C)c(=O)c4sccc4n23)cc1Cl", "survival": "93% (inactive)"}, {"compound": "Cc1cc(SCC(=O)Nc2nsc(-c3ccc(C(C)(C)C)cc3)n2)nc2ccccc12", "survival": "13% (active)"}, {"compound": "COc1ccc(OC)c(CNC(=O)CSc2c3c(nc4cc(Cl)ccc24)CCCC3)c1", "survival": "68% (inactive)"}, {"compound": "CC(=O)Nc1ccc(NC(=O)c2c(C)nn(-c3ccccc3)c2-n2cccc2)cc1", "survival": "84% (inactive)"}, {"compound": "COc1cccc(C(=O)Nc2ccc3nc(N4CCC(C)CC4)cc(C)c3c2)c1", "survival": "47% (inactive)"}, {"compound": "COc1ccc(NS(=O)(=O)c2ccc3nc(-c4ccccc4)[nH]c3c2)cc1", "survival": "72% (inactive)"}, {"compound": "Cc1ccc(NC(=O)/C(C#N)=C\\c2ccc(Cl)cc2Cl)cc1C", "survival": "29% (active)"}, {"compound": "Cc1ccc(Cl)cc1N1CCN(C(=O)C2CCN(S(=O)(=O)c3cn(C)cn3)CC2)CC1", "survival": "98% (inactive)"}, {"compound": "CC(C)c1ccc(NC(=O)C2(C)Cc3ccccc3C(=O)O2)cc1", "note": "(stereo not drawn)", "survival": "106% (inactive)"}, {"compound": "COCCn1c(SCC(=O)c2c[nH]c3ccccc23)nc2cc(C(=O)NC(C)C)ccc2c1=O", "survival": "55% (inactive)"}, {"compound": "CCOc1cc(CNC(=O)C2COc3ccccc3C2)cc(OCC)c1OCC", "note": "(stereo not drawn)", "survival": "69% (inactive)"}, {"compound": "CC(C)n1c(N2CCN(Cc3ccc(Cl)cc3)CC2)nc2ccccc21", "survival": "83% (inactive)"}, {"compound": "COc1ccc(Cl)cc1NC(=O)CCc1nc(-c2ccccc2F)no1", "survival": "20% (active)"}, {"compound": "Cc1ccc(C)c(N2CCN(S(=O)(=O)c3ccc4c(c3)OCCO4)CC2)c1", "survival": "76% (inactive)"}, {"compound": "Cc1ccc(NC(=O)CCSCCc2ccccn2)cc1", "survival": "93% (inactive)"}, {"compound": "CCOc1cc(C)c(C(C)C)cc1S(=O)(=O)n1ccnc1CC", "survival": "-3% (active)"}, {"compound": "COc1ccccc1C(=O)NC1(C(F)(F)F)C(=O)Nc2c1c(=O)[nH]c(=O)n2-c1ccc(F)cc1", "note": "(stereo not drawn)", "survival": "190% (inactive)"}, {"compound": "COc1ccc(CCN2C(=O)CN(C3CCCCCC3)C(=O)C2c2ccc(C)cc2)cc1OC", "note": "(stereo not drawn)", "survival": "92% (inactive)"}, {"compound": "Cc1cccc(NC(=O)c2c(NC(=O)c3ccco3)sc3c2CCC(C)C3)c1", "note": "(stereo not drawn)", "survival": "53% (inactive)"}, {"compound": "O=C(CSc1nnc(NC(=O)Nc2ccccc2)s1)Nc1cccc(F)c1", "survival": "73% (inactive)"}, {"compound": "CSc1ncc(C(=O)Nc2ccccc2C(F)(F)F)c(-c2ccccc2)n1", "survival": "117% (inactive)"}, {"compound": "COc1ccccc1OCCn1c(COc2cc(C)ccc2C)nc2ccccc21", "survival": "61% (inactive)"}, {"compound": "COc1cccc(-c2noc(-c3cc4ccccc4oc3=O)n2)c1OC", "survival": "102% (inactive)"}, {"compound": "Cc1ccc(-n2ncc3c(NCc4ccccc4)ncnc32)cc1Cl", "survival": "-4% (active)"}, {"compound": "Cc1c(Cl)cccc1NC(=O)CCN1C(=O)c2ccccc2Sc2ncccc21", "survival": "78% (inactive)"}, {"compound": "CCCC(=O)Nc1nnc(S(=O)(=O)N2CCCCCC2)s1", "survival": "91% (inactive)"}, {"compound": "CCc1ccccc1NC(=O)c1cc2nc(-c3ccc(Br)cc3)cc(C(F)(F)F)n2n1", "survival": "84% (inactive)"}, {"compound": "O=C(c1ccc2c(c1)N(Cc1ccc(F)cc1)C(=O)c1ccccc1S2(=O)=O)N1CCC(Cc2ccccc2)CC1", "survival": "72% (inactive)"}, {"compound": "Cc1cc(O)c(C(c2ccccc2)N2CCN(c3ccc(F)cc3)CC2)c(=O)n1Cc1ccco1", "note": "(stereo not drawn)", "survival": "67% (inactive)"}, {"compound": "CCc1cccc(CC)c1N(COC)C(=O)Cn1c(C)nc2ccccc21", "survival": "59% (inactive)"}, {"compound": "CCC(NC(=O)Nc1cc(OC)ccc1OC)c1c(-n2cccc2)sc2c1CCN(CC)C2", "note": "(stereo not drawn)", "survival": "88% (inactive)"}, {"compound": "O=C(NCc1nc(-c2ccccc2)no1)c1ccco1", "survival": "68% (inactive)"}, {"compound": "Cc1cc(C)cc(NC(=O)CCc2c(C)nc3c(c2C)c(=O)n(C)c(=O)n3C)c1", "survival": "64% (inactive)"}, {"compound": "Cc1cc(OCCn2c(CCNC(=O)C3CCCCC3)nc3ccccc32)ccc1Cl", "survival": "87% (inactive)"}, {"compound": "CCC(=O)N1CCc2cc(Br)cc(S(=O)(=O)NCCc3ccccc3)c21", "survival": "43% (active)"}, {"compound": "CCOc1ccc(C2C(=O)N(C3CCCCC3)CC(=O)N2C2CCCC2)cc1OC", "note": "(stereo not drawn)", "survival": "71% (inactive)"}, {"compound": "Cc1ccc(C(=O)Nc2nc3n(n2)C(c2ccccc2)C=C(c2ccccc2)N3)cc1", "note": "(stereo not drawn)", "survival": "57% (inactive)"}, {"compound": "Cc1noc(-c2ccc(-c3noc(-c4ccc(Cl)cc4)n3)cc2)n1", "survival": "66% (inactive)"}, {"compound": "Cc1ccc(NC(=O)CCC(=O)N2Cc3ccccc3Oc3ncccc32)cc1Cl", "survival": "83% (inactive)"}, {"compound": "CCOc1ccc(C2CC(=O)Nc3c2c(=O)nc(SCc2ccccc2C)n3C)cc1OC", "note": "(stereo not drawn)", "survival": "42% (active)"}, {"compound": "Nc1nn(-c2ccccc2)nc1C(=O)OCc1ccc(Cl)cc1", "survival": "44% (active)"}, {"compound": "CCCCNC(=O)CCC(=O)NNc1nc2ccccc2c2nc(-c3ccccc3)nn12", "survival": "78% (inactive)"}, {"compound": "Cc1ccccc1S(=O)Cc1ccc(C(=O)NCc2ccccc2Cl)o1", "note": "(stereo not drawn)", "survival": "73% (inactive)"}, {"compound": "Cc1ccc(CNCc2c(C(=O)O)n(Cc3ccccc3C)c3cc(C)ccc23)cc1", "survival": "67% (inactive)"}, {"compound": "COc1ccc(-n2nc3cc(C)c(NC(=O)c4ccc(-c5ccc(Br)cc5)o4)cc3n2)cc1", "survival": "37% (active)"}, {"compound": "COc1ccc(OC)c(/C=C/C(=O)Nc2ccc(C(=O)OCCC(C)C)cc2)c1", "survival": "33% (active)"}, {"compound": "O=C(c1ccccc1/S(=N/S(=O)(=O)c1ccccc1)N1CCOCC1)N1CCOCC1", "note": "(stereo not drawn)", "survival": "75% (inactive)"}, {"compound": "Cc1ccc(NC(=O)CSc2ccc(-c3cccs3)nn2)cc1Cl", "survival": "111% (inactive)"}, {"compound": "CCCCCn1c(=O)[nH]c2cc(C(=O)N3CCN(c4cccc(C(F)(F)F)c4)CC3)ccc2c1=O", "survival": "66% (inactive)"}, {"compound": "Cc1ccc(C)c(Nc2nc3nonc3nc2Nc2cccc(C)c2C)c1", "survival": "2% (active)"}, {"compound": "Cc1ccccc1C(=O)Nc1sc2c(c1C(=O)N1CCCCC1)CCC(C)C2", "note": "(stereo not drawn)", "survival": "49% (inactive)"}, {"compound": "O=C(Nc1ccc2nsnc2c1)C1CC1", "survival": "89% (inactive)"}, {"compound": "O=C(Nc1cc2c(cc1C(=O)c1ccc(Br)cc1)OCCO2)c1ccc(Cl)cc1", "survival": "102% (inactive)"}, {"compound": "COc1cc(NC(=O)c2noc3c2CCc2ccccc2-3)cc(OC)c1OC", "survival": "88% (inactive)"}, {"compound": "COc1ccc(CC(=O)Nc2ccc3nc(N4CCCCC4)cc(C)c3c2)cc1", "survival": "51% (active)"}, {"compound": "CCOc1ccc(C(=O)Nc2ccc(S(=O)(=O)N3CCOCC3)cc2)cc1OCC", "survival": "72% (inactive)"}, {"compound": "CCNC(=O)c1cnc2sc(N3CCCCCC3)nn2c1=O", "survival": "81% (inactive)"}, {"compound": "Cc1cc(C)c(NC(=O)Nc2csc3c2CCCC3)c(C)c1", "survival": "78% (inactive)"}, {"compound": "COc1ccc(OC)c(NC(=O)CSc2cn(CC(=O)N3CCOCC3)c3ccccc23)c1", "survival": "91% (inactive)"}, {"compound": "C#CCSc1nc(-c2ccccc2)cc(-c2ccccc2)c1C#N", "survival": "40% (active)"}, {"compound": "CCn1cc(C(=O)NCCCOC)c(=O)c2cc(S(=O)(=O)N3CCc4ccccc4C3)ccc21", "survival": "92% (inactive)"}, {"compound": "CCOc1ccc(C(=O)Nc2nnc(S(=O)(=O)Nc3ccccc3)s2)cc1", "survival": "34% (active)"}, {"compound": "COc1cccc(C(=O)N(Cc2nc(-c3ccc(Cl)cc3)no2)C(C)C)c1OC", "survival": "66% (inactive)"}, {"compound": "O=S(=O)(c1ccccc1)c1nc(-c2ccc(F)cc2)oc1N1CCCCCC1", "survival": "33% (active)"}, {"compound": "COc1ccc(C(Nc2ccccn2)c2ccc3ccc(C)nc3c2O)cc1C", "note": "(stereo not drawn)", "survival": "40% (active)"}, {"compound": "COc1ccc(C2(NC(=O)c3ccc(Cn4cc(Cl)cn4)o3)CCCCC2)cc1", "survival": "102% (inactive)"}, {"compound": "COc1ccc(S(=O)(=O)N(CCc2ccccc2)CC(=O)Nc2cc(C)cc(C)c2)cc1OC", "survival": "54% (inactive)"}, {"compound": "O=C(CN1CCCC1)N1c2ccccc2Sc2ccccc21", "survival": "88% (inactive)"}, {"compound": "Cc1cccc(NC(=O)N2CCc3c(sc4c3CCCC4)C2c2ccc(F)cc2)c1", "note": "(stereo not drawn)", "survival": "37% (active)"}, {"compound": "CC(NC(=O)c1ccc2c(c1)CCN2S(C)(=O)=O)c1ccccc1", "note": "(stereo not drawn)", "survival": "91% (inactive)"}, {"compound": "CC1CCc2c(nc3ncnn3c2NCCN(C)C)C1", "note": "(stereo not drawn)", "survival": "88% (inactive)"}, {"compound": "Fc1cccc(Cl)c1CNc1n[nH]c(-c2ccco2)n1", "survival": "76% (inactive)"}, {"compound": "COC(=O)c1cc2oc(C)cc2n1Cc1c(C)cc(C)cc1C", "survival": "46% (inactive)"}, {"compound": "Cc1ccc2c(CC(=O)Nc3c(C(=O)Nc4cccc(Cl)c4)oc4ccccc34)coc2c1C", "survival": "62% (inactive)"}, {"compound": "CCOC(=O)c1c(Nc2ccc(OC)cc2)nnc(-c2ccccc2)c1-c1ccccc1", "survival": "7% (active)"}, {"compound": "Cc1ccc(S(=O)(=O)C(CNC(=O)c2ccc(C(F)(F)F)cc2)c2ccco2)cc1", "note": "(stereo not drawn)", "survival": "130% (inactive)"}, {"compound": "COc1ccc(S(=O)(=O)N2CCC(C(=O)Nc3ccc(Oc4ccccc4)cc3)CC2)cc1", "survival": "72% (inactive)"}, {"compound": "N#Cc1c(NC(=O)c2cccs2)sc2c1CCCCC2", "survival": "87% (inactive)"}, {"compound": "CCc1ccc(-c2nn(CC(=O)NC3CCCCC3)c3c2cnc2ccc(OC)cc23)cc1", "survival": "98% (inactive)"}, {"compound": "COc1ccc(CNC(=O)c2ccc3c(c2)CCN3S(=O)(=O)c2ccc(Cl)cc2)cc1", "survival": "62% (inactive)"}, {"compound": "Cc1ccc(S(=O)(=O)c2nc(-c3ccco3)oc2SCC(C)C)cc1", "survival": "48% (active)"}, {"compound": "CCC(=O)OCCCNc1nc(-c2ccc(Cl)cc2)nc2ccccc12", "survival": "-2% (active)"}, {"compound": "CCSc1nn(CC(=O)Nc2ccc(C(=O)OC)cc2)c(N)c1S(=O)(=O)c1ccc(C)cc1", "survival": "37% (active)"}, {"compound": "COc1ccc(Nc2nnc(-c3cc4c(ccc5ccccc54)oc3=O)s2)cc1", "survival": "82% (inactive)"}, {"compound": "O=C(Cc1ccc(F)cc1)Nc1nncs1", "survival": "99% (inactive)"}, {"compound": "CCc1ccc(NC(=O)Cn2c(-c3cncs3)nc3ccccc32)cc1", "survival": "59% (inactive)"}, {"compound": "CCOC(=O)c1c(S(=O)(=O)N2CCCC(C(=O)NCc3ccccc3Cl)C2)c(C)n(C)c1C", "note": "(stereo not drawn)", "survival": "122% (inactive)"}, {"compound": "CC(C)c1ccc(NC(=O)CN2C(=O)CCc3cc(S(=O)(=O)N4CCOCC4)ccc32)cc1", "survival": "87% (inactive)"}, {"compound": "COC(=O)CN1C(C(=O)c2ccccc2)=C(OC(=O)c2ccc(F)cc2)c2ccccc2S1(=O)=O", "survival": "56% (inactive)"}, {"compound": "Cc1ccc2oc(C(=O)Nc3ccc(S(=O)(=O)N4CCCC(C)C4)cc3)cc(=O)c2c1", "note": "(stereo not drawn)", "survival": "69% (inactive)"}]}]}
